The source made the active and inactive calls.
Each compound was assayed against E3 ubiquitin-protein ligase XIAP (Homo sapiens) (UniProt P98170) (assay: XIAP binders, primary screen, biophysical, small-molecule microarray, fluorescence 635 nm (AID 1181;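 note: score merges 667 nm emission and signal to noise over triplicate slides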)). Conditions: small-molecule microarray binding, higher = more signal.
Chain of E3 ubiquitin-protein ligase XIAP (Homo sapiens) (P98170 whole entry, looked up): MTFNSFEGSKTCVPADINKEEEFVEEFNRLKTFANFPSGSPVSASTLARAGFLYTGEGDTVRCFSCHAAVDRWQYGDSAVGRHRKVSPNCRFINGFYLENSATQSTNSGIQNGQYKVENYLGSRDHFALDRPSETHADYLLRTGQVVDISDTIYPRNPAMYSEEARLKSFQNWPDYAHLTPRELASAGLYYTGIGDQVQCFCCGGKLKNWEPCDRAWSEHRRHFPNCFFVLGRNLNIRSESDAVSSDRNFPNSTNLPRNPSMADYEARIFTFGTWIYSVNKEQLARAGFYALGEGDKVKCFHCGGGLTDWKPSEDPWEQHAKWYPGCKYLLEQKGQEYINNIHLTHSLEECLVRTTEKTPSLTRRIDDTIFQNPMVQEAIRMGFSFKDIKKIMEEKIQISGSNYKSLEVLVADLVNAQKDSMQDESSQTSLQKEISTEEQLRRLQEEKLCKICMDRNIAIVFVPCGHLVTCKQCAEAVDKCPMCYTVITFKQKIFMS
COC(=O)[C@@]1(Cc2ccc(F)cc2)[C@H]2c3cc(C(=O)N(C)C)n(Cc4ccc(OC(F)(F)F)cc4)c3C[C@H]2CN1C(=O)c1ccccc1 was tested, and the composite z-score was -0.102.
C=CCNC(=O)[C@H]1[C@@H]2C(=O)O[C@@H](c3ccccc3)[C@@H](c3ccccc3)N2[C@@H](c2ccccc2OCCO)[C@]12C(=O)N(C(=O)OCCOC)c1ccc(C#CC3(O)CCCCCC3)cc12 gave a composite z-score of -0.259.
Work on C=C(COC)/C(=C/C[C@H](OC(=O)c1ccncc1)c1ccccc1OCCO)c1cc(C(=O)OC)ccc1OC yielded a composite z-score of -0.157.
Work on CC(C)c1ccc(NN2C(C(O)c3ccc(C#N)cc3)C=CC3C(=O)N(c4ccccc4)C(=O)C32)cc1 (stereo unspecified) yielded a composite z-score of -0.152.
Work on CC(C)NC(=O)[C@@]1(c2ccc([N+](=O)[O-])cc2)CC(=O)N(C2CCCCC2)[C@@H]1c1ccc(CO)cc1 yielded a composite z-score of 0.112.
CCOC(=O)C[C@H]1[C@H](OC(=O)Cc2ccc3c(c2)OCO3)[C@@H](NC(=O)c2ccc3ccccc3n2)c2cc(OCCCO)ccc2N1C(=O)c1ccccc1 was tested, and the composite z-score was 0.134.
In the case of O=c1cccc(-c2ccc([N+](=O)[O-])cc2)o1, the composite z-score is reported as 0.515.
Compound CC(C)N1C(=O)C[C@@](C(=O)O)(c2ccc([N+](=O)[O-])cc2)[C@H]1c1ccc(CO)cc1 has a composite z-score of -0.169.
With CCCCCCCCCC(O)C1C=CC2C(=O)N(c3ccccc3)C(=O)C2N1Nc1cc(OC)c(OC)c(OC)c1 (stereo unspecified) the composite z-score was 0.176.
For COC(=O)[C@@]1(Cc2ccc(OC)cc2)[C@H]2c3cc(C(=O)N(C)C)n(Cc4ccc(C)o4)c3C[C@H]2CN1C(=O)c1ccccc1, the composite z-score was 0.072.
In the case of [N-]=[N+]=Nc1ccccc1C[C@]1(C(=O)NCC(O)CO)COC(c2ccc(OCCCO)cc2)=N1 (stereo partly specified), the composite z-score is reported as 0.0449.

These compounds were tested on XIP peptide (Xip251-270) binding (assay: small-molecule binders of XIP peptide, primary screen, biochemical, small-molecule microarray, fluorescence 635/667 nm, 0.1 µg/mL protein (AID 1182)). Conditions: fluorescent protein binding, 635 nm, higher = more signal, called active from +8 up or from −8 down.
With NC(=O)[C@@]1(Cc2ccccc2)COC(c2ccc(OCCCO)cc2)=N1 the composite z-score was 0.198 (inactive).
For CCOC(=O)C[C@H]1[C@H](OC(=O)c2ccc(C(=O)c3ccccc3)cc2)[C@@H](NC(=O)c2ccc3ccccc3n2)c2cc(OCCCO)ccc2N1C(=O)Cc1ccc(OC)cc1, the composite z-score was -0.667 (inactive).
For COC(=O)[C@@H]1N=C(c2ccc(OCCCO)cc2)O[C@@H]1c1ccccc1, the composite z-score was 0.178 (inactive).
With CCOc1cc(C(O)C2C=CC3C(=O)NC(=O)C3N2Nc2ccc(Cl)cc2Cl)ccc1O (stereo unspecified) the composite z-score was -0.736 (inactive).
For CCOC(=O)C=Cc1cccc(C)c1O, the composite z-score was 2.79 (inactive).
In the case of COC(=O)[C@@]1(Cc2ccc(OC)cc2)[C@H]2c3cc(C(=O)N4CCCC4)n(CCO)c3C[C@H]2CN1C(=O)c1ccccc1, the composite z-score is reported as 0.675 (inactive).
For CC1=C2[C@@H](CCc3ccccc3)OB(O)C[C@@H]2[C@@H]2C(=O)N(Cc3ccccc3)C(=O)[C@@H]2C1, the composite z-score was 0.291 (inactive).
In the case of C=CC[C@@H](OC(=O)Nc1ccc(SC)cc1)c1ccc(O)c(F)c1, the composite z-score is reported as 0.452 (inactive).
In the case of COCCCNC(=O)[C@@]1(CCC(=O)OC(C)(C)C)N=C(c2ccc(OCCCO)cc2)O[C@H]1c1ccccc1N=[N+]=[N-], the composite z-score is reported as 3.51 (inactive).
CCOC(=O)C[C@H]1[C@H](OC(=O)c2cc3ccccc3oc2=O)[C@@H](NC(=O)CC(C)C)c2cc(OCCCO)ccc2N1C(=O)c1ccc2ccccc2n1 was tested, and the composite z-score was 2.46 (inactive).
For Cc1ccc(C(C)CC(O)C2C=CC3C(=O)N(c4ccccc4)C(=O)C3N2Nc2ccccc2)o1 (stereo unspecified), the composite z-score was 0.0436 (inactive).
In the case of CN(C)c1ccc(C(O)C2C=CC3C(=O)NC(=O)C3N2Nc2ccccn2)cc1 (stereo unspecified), the composite z-score is reported as -0.181 (inactive).
CCCCN1CC=CC23O[C@@H]4/C=C\CCCOC(=O)C4[C@H]2C(=O)N(CCO)[C@@H]3C1=O (stereo partly specified) was tested, and the composite z-score was 0.51 (inactive).
In the case of COc1ccc([Si](C)(C)[C@@H]2[C@@H](CCO)O[C@]3(C(=O)N(Cc4ccccc4)c4ccc(N5C(=O)c6cccc7cccc5c67)cc43)[C@H]2C)cc1, the composite z-score is reported as 0.533 (inactive).
Oc1ccc2cc[n+](Cc3cc4c(cc3Br)OCO4)cc2c1 was tested, and the composite z-score was 0.425 (inactive).
In the case of CCCNC(=O)[C@@H]1c2ccccc2C(=O)N(Cc2ccc(OC(F)(F)F)cc2)[C@H]1c1ccc(CO)cc1, the composite z-score is reported as 0.688 (inactive).
With COCCOC(=O)N1C(=O)[C@@]2(c3cc(C#CC4=CCCCC4)ccc31)[C@H](c1ccccc1OCCO)N1[C@H](c3ccccc3)[C@H](c3ccccc3)OC(=O)[C@H]1[C@@H]2C(=O)NC[C@H](O)c1ccccc1 the composite z-score was 1.57 (inactive).
For O=C1N(CCS(=O)(=O)c2ccccc2)c2ccccc2[C@H]2OC(c3ccc(OCCCO)cc3)=N[C@@]12Cc1ccccc1, the composite z-score was 3.13 (inactive).
For [N-]=[N+]=Nc1ccccc1C[C@]1(C(=O)NCCN2CCOCC2)COC(c2ccc(OCCCO)cc2)=N1, the composite z-score was 0.728 (inactive).
In the case of C=CC[C@@]1(C(=O)NCCCOC)N=C(c2ccc(OCCCO)cc2)O[C@@H]1c1ccccc1N=[N+]=[N-], the composite z-score is reported as 0.05 (inactive).
In the case of COC(=O)C1=CC(CCCO)=CC(c2ccc(CN3CCCC3)cc2)N(Cc2cccc(OC(F)(F)F)c2)C=C1C(=O)OC (stereo unspecified), the composite z-score is reported as 1.68 (inactive).
With CCCC=C(CCC)[C@@H](NC(=O)c1cccs1)c1ccc(C(=O)OC)cc1 the composite z-score was -0.185 (inactive).
With CC1=C2[C@@H](CCc3ccccc3)OB(O)C[C@@H]2[C@@H]2C(=O)N(C)C(=O)[C@@H]2C1 the composite z-score was 0.796 (inactive).
COCCOC(=O)N1C(=O)[C@@]2(c3cc(C#CC4(O)CCCCCC4)ccc31)[C@H](c1ccc(O)cc1)N1[C@H](c3ccccc3)[C@H](c3ccccc3)OC(=O)[C@H]1[C@@H]2C(=O)N1CCN(c2ncccn2)CC1 was tested, and the composite z-score was 0.0849 (inactive).
With COC(=O)[C@@]1(Cc2ccc(F)cc2)[C@H]2c3cc(C(=O)N(C)C)n(Cc4ccc(OC(F)(F)F)cc4)c3C[C@H]2CN1C(=O)c1ccccc1 the composite z-score was 0.342 (inactive).
With C=CCNC(=O)[C@H]1[C@@H]2C(=O)O[C@@H](c3ccccc3)[C@@H](c3ccccc3)N2[C@@H](c2ccccc2OCCO)[C@]12C(=O)N(C(=O)OCCOC)c1ccc(C#CC3(O)CCCCCC3)cc12 the composite z-score was 0.892 (inactive).
In the case of C=C(COC)/C(=C/C[C@H](OC(=O)c1ccncc1)c1ccccc1OCCO)c1cc(C(=O)OC)ccc1OC, the composite z-score is reported as 0.0249 (inactive).
For CC(C)c1ccc(NN2C(C(O)c3ccc(C#N)cc3)C=CC3C(=O)N(c4ccccc4)C(=O)C32)cc1 (stereo unspecified), the composite z-score was 0.105 (inactive).
For CC(C)NC(=O)[C@@]1(c2ccc([N+](=O)[O-])cc2)CC(=O)N(C2CCCCC2)[C@@H]1c1ccc(CO)cc1, the composite z-score was 1.15 (inactive).
CCOC(=O)C[C@H]1[C@H](OC(=O)Cc2ccc3c(c2)OCO3)[C@@H](NC(=O)c2ccc3ccccc3n2)c2cc(OCCCO)ccc2N1C(=O)c1ccccc1 was tested, and the composite z-score was 0.269 (inactive).
O=c1cccc(-c2ccc([N+](=O)[O-])cc2)o1 was tested, and the composite z-score was 0.164 (inactive).
In the case of CC(C)N1C(=O)C[C@@](C(=O)O)(c2ccc([N+](=O)[O-])cc2)[C@H]1c1ccc(CO)cc1, the composite z-score is reported as 1.04 (inactive).
In the case of CCCCCCCCCC(O)C1C=CC2C(=O)N(c3ccccc3)C(=O)C2N1Nc1cc(OC)c(OC)c(OC)c1 (stereo unspecified), the composite z-score is reported as -0.26 (inactive).
COC(=O)[C@@]1(Cc2ccc(OC)cc2)[C@H]2c3cc(C(=O)N(C)C)n(Cc4ccc(C)o4)c3C[C@H]2CN1C(=O)c1ccccc1 was tested, and the composite z-score was 0.223 (inactive).
In the case of [N-]=[N+]=Nc1ccccc1C[C@]1(C(=O)NCC(O)CO)COC(c2ccc(OCCCO)cc2)=N1 (stereo partly specified), the composite z-score is reported as -0.0462 (inactive).

Source: PubChem BioAssay
